# Assay outcomes deposited in PubChem BioAssay by National Center for Advancing Translational Sciences (NCATS).
# Sampled rows, rich in hits. Any-hit rate of the full collection: about 1.7%.
# p53ts 32C kill: cytotoxicity in p53ts cells at permissive temperature; H1299-p53A138V at 32C, ATP luminescence viability, 24 h; Potency, µM (titrated, usually from 46.1 µM), for the others: at the top dose activity change, negative = cytotoxicity, usual class: cytotoxic; 130,000 tested, 0.93% active;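 also: 0% = DMSO and -100% = full killing by reference compound; nearly all actives have a fitted effect of over 55% in size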
#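 ATP-content luminescence (ATPlite) read-out after 24 h compound exposure at 32C in H1299-p53A138V cells (600/well). Tested up to 46 uM. Normalized to DMSO (0%) and 100 uM tamoxifen (100% killing); Hill-fit AC50.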
# p53ts 39C tox: p53ts cell cytotoxicity, nonpermissive temperature; Potency, µM (series often up to 46.1 µM), inactives show at the highest dose activity change, negative = cell killing, usual class: cytotoxic; AID 902; H1299-p53A138V viability at 39C, ATP luminescence, 24 h; 130,000 tested, 1.5% active; also: % is scaled to controls: 0 for no effect and ±100 for the full control effect; nearly all actives have a fitted effect of over 55% in size
# Peg3 imprint: genomic imprint erasure induction; mouse ES Peg3-LacZ reporter, beta-gal luminescence, 40 h; Potency, µM (highest dose often 60.7 µM), without a hit: at the highest dose activity change, positive = activation, actives largely listed as activators; 110,000 tested, 0.02% active
#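 Readout: BetaGlo luminescence (5 min, room temp) for LacZ from the normally silent maternal Peg3 allele in female Peg3LacZ-Neo ES cells. Cells 300/well, 40 h, 37C, 5% CO2. Data normalized per plate to negative controls.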
# IkB signaling: IkB pathway inhibition in ABC-DLBCL cells | ABC-DLBCL IkBa-CBG/CBR dual luciferase ratio, 4 h; response scale: scaled: untreated 0%, proteasome inhibitor 100% | Potency, µM (series often up to 57.1 µM), for inactives: at the top dose IkBa stabilization activation | 110,000 tested, 0.04% active | AID 445; active = well fitted curve in the direction sought with a large enough effect in the signal ratio, not every such curve was filed as active; inconclusive = small, poorly fitted or top-dose-only effect, or a change in a side signal; the % refers to the signal ratio;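 also: the direction sought is a rising ratio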
#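 Luminescence ratio of IκBα-fused green versus native red beetle luciferase in OCI-Ly3 cells, 4 h post-doxycycline with compound; red signal alone, scaled from basal (0%) to zero light (-100%), flagged nonspecific or cytotoxic effects.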
# Active calls of the source: *; ? = inconclusive; · = no result given; [ ] = dose if it differs, or a comment. Unless noted, calls follow the shape of the dose curve; as a rule, active = well fitted curve in the direction sought with a large enough effect; inconclusive = small, poorly fitted or top-dose-only effect, or another doubt; inactive = no such curve, though single readings can be large; an effect the other way counts as inactive or inconclusive. Potency is read from the fitted curve at half-maximal effect.
SMILES,p53ts 32C kill,p53ts 39C tox,Peg3 imprint,IkB signaling
Cc1ccc2cc3c(N)c(C(=O)N4CCOCC4)sc3nc2c1,?,?,-80%,?
Nc1nnc(CC(=O)N/N=C\c2cc([N+](=O)[O-])ccc2O)s1,·,8%,·,·
COc1ccc(C)c2sc(N(Cc3cccnc3)C(=O)c3cccs3)nc12,0%,-2%,-4%[10.9 µM],?
Cc1nnc(SCCn2c(N3CCCC(C)C3)nc3c2c(=O)n(C)c(=O)n3C)s1 (centres undefined),5µM*,6.3µM*,-93%,3%
COc1ccc(CCNC(=O)c2cnn(-c3cccc(C)c3)c2C2CCN(C(=O)OC(C)(C)C)CC2)cc1OC,5%,9%,12%[10.9 µM],?
O=C(c1ccc(CS(=O)c2ccccc2Cl)o1)N1CCN(c2cccc(C(F)(F)F)c2)CC1 (centres undefined),-1%,-17%,-29%[10.9 µM],?
CC(C)(C)OC(=O)N1CCC(c2c(C(=O)NCc3ccc(F)cc3)cnn2-c2ccc(F)cc2)CC1,26%,-1%,6%[10.9 µM],?
N=c1ccn2c(n1)O[C@@H]1[C@@H](O)[C@H](CO)O[C@H]12,-1%,-9%,·,-2%
O=c1c2cc3c(cc2nc2sc(Nc4ccc(F)c(Cl)c4)nn12)OCO3,9%,-3%,17%[10.9 µM],-2%
Cc1cccc(OC(=O)c2cc(-c3ccc4c(c3)OCCO4)on2)c1,20µM*,20µM*,-17%[10.9 µM],?
N#Cc1ccc(OC(=O)c2cc(-c3ccc4c(c3)OCCO4)on2)cc1,?,13µM*,-9%[10.9 µM],3%
Cn1c(=O)[nH]c(=O)c2c1nc(CN1CCN(c3cccc(Cl)c3)CC1)n2CCCc1ccccc1,5µM*,4µM*,-79%,7%
CC(C)CN1CCC2(CC1)CCN(C(=O)c1cccc(F)c1)CC2,-8%,-5%,·,0%[11.4 µM]
COc1ccccc1C(=O)Nc1cccc(-c2cn3ccsc3n2)c1,-29%,-30%,-13%,?
CC(C)Cn1nc(NC(=O)c2cccc(Cl)c2)c2cc3ccccc3nc21,-24%,13µM*,-8%[10.9 µM],?
Cc1ccc2nc(-c3cc(NC(=O)COc4ccc(C)c(C)c4)ccc3Cl)oc2c1,?,13µM*,-16%[10.9 µM],2%
O=c1[nH]c(SCc2c(Cl)c(Cl)c(Cl)c(Cl)c2Cl)nc(=S)[nH]1,-15%[9.22 µM],-1%[9.22 µM],-8%[10.9 µM],0%[11.4 µM]
COc1cccc(C2NC(C(=O)O)CCC2C)c1 (centres undefined),6%[9.22 µM],4%[9.22 µM],·,·
Cn1c(=O)cc(SCC(=O)N2CCN(c3ccccc3F)CC2)c2cc(Cl)ccc21,9%,-23%,-9%[10.9 µM],?
CC(C)c1nnc(NC(=O)c2nc(SCc3ccc(F)cc3)ncc2Cl)s1,-3%,-20%,-11%[10.9 µM],6%
CC1CCN(c2nc(-c3ccncc3)nc3ccccc23)CC1,6%,37%,-14%,?
CN1CCc2cccc3c2[C@H]1Cc1ccc(O)c(O)c1-3,25µM*,6.3µM*,-54%,7%
Cc1cccc(NC(=O)c2cc3ccccc3o2)c1,13µM*,10µM*,-83%,?
O=c1n(Cc2ccc(Cl)cc2)c2ccccc2c2nc(-c3ccccc3)nn12,2%,-12%,-9%[10.9 µM],-1%
O=C(c1cc(-c2ccc(Cl)cc2)on1)N1CCOCC1,10µM*,13µM*,-66%,?
SMILES,p53ts 32C kill,p53ts 39C tox,Peg3 imprint,IkB signaling
COc1cccc(-c2cc(C(F)(F)F)n3nc(N)nc3n2)c1,-5%,-9%,-11%,-2%
O=C(Nc1nc2c(s1)CCCC2)c1cccs1,10µM*,10µM*,·,?
CCCN(CCC)CCNC(=O)C1CCN(c2nc3ccc(CC)cc3s2)CC1,13µM*,?,-12%[10.9 µM],?
CCOC(=O)CC(NS(=O)(=O)c1ccc2[nH]c3c(c2c1)CCCC3)c1ccccc1Cl (centres undefined),32%,13µM*,-14%[10.9 µM],0%
C=CCc1ccccc1OCC(O)CN1CCN(C(=O)OCC)CC1 (centres undefined),-6%,8%,-14%,0%
COC(=O)N1CCC2(CC1)CN(c1ccc(-c3ccccc3)cc1)C2,-15%,-14%,·,11%[11.4 µM]
Cc1nc2ccccc2c2oc(C(=O)N3CCc4ccccc4C3)cc12,?,20µM*,-32%,?
Cc1ccc2sc(N3CCN(C(=O)C4COc5ccccc5O4)CC3)nc2c1C (centres undefined),-2%,0%,-8%[10.9 µM],9%
CC1CCN(c2nncc3ccccc23)CC1,6%,-6%,-15%,-1%
O=C(NCC(c1ccc2c(c1)OCO2)N1CCOCC1)C(=O)Nc1ccccc1 (centres undefined),3%,-3%,-2%[10.9 µM],?
Cc1ccc(NC(=O)Cn2c(=O)n(Cc3ccco3)c(=O)c3ccc(C(=O)NC4CCCC4)cc32)c(C)c1,-27%,13µM*,-12%[10.9 µM],-1%
NCCCCCCCCCCNS(=O)(=O)c1cccc2c(Cl)cccc12,25µM*,16µM*,-24%,?
N#Cc1c(/N=C/c2ccc(Br)s2)sc2c1CCC2,-1%,12%,·,·
NCCSS(=O)(=O)CCN,8%[9.22 µM],3%[9.22 µM],-5%[10.9 µM],2%[11.4 µM]
COc1ccc(-c2cn3c(n2)sc2cc(C(=O)Nc4ccc(C)cc4C)ccc23)cc1,3%,-5%,-14%[10.9 µM],-1%
COc1ccc(-c2cn3c(n2)sc2cc(C(=O)Nc4ccc(F)cc4Cl)ccc23)cc1,-23%,20µM*,-13%[10.9 µM],?
Cc1nn(C(C)C(=O)NC2CCC(C)CC2)c(=O)c2c1sc1ccccc12 (centres undefined),11µM*,10µM*,-30%[10.9 µM],?
CC(C)(C)OC(=O)N1CCC(c2c(C(=O)NCCN3CCC(Cc4ccccc4)CC3)cnn2-c2ccc(F)cc2)CC1,?,25µM*,-10%[10.9 µM],?
Cc1cc(N2CCN(C)CC2)nc2ccc(NC(=O)Nc3ccccc3Cl)cc12,10µM*,13µM*,-9%[10.9 µM],?
CCSc1ncc(Cl)c(C(=O)N2CCN(c3ccc(OC)cc3)CC2)n1,4%,0%,-9%[10.9 µM],?
Cc1cccc(OC(=O)c2cc(-c3ccc4c(c3)OCCO4)on2)c1C,20µM*,?,-12%[10.9 µM],0%
c1ccc(-c2ccc(-c3ccccn3)nn2)nc1,13µM*,10µM*,-89%,?
CCC(=O)N1CCCc2cc(S(=O)(=O)N3CCC(C(=O)Nc4ccc(F)c(F)c4)CC3)ccc21,0%,-26%,-11%[10.9 µM],3%
CCCCCS(=O)(=O)c1oc(-c2cccs2)nc1S(=O)(=O)c1ccc(C)cc1,?,3.2µM*,-22%[10.9 µM],?
FC(F)(F)c1cc(-c2ccco2)nc(NCc2cccs2)n1,?,20µM*,-10%,5%
